# Experimental data from PubChem BioAssay.
# Activity calls are given as the source filed them.
# Test: PSAC antagonists in infected red cells, primary screen, cell-based, P. falciparum Indochina, OD700, 18 h (AID 1157)
# Conditions: P. falciparum Indochina infected erythrocytes, osmotic lysis OD700, 18 h; higher = more signal, called active from +8 up or from −8 down
row,Compound,z-score
1,C#CCN([C@@H](Cc1ccc(O)cc1)C(=O)OC)[C@@H](/C=C/C1CC1)[C@H](O)Cc1ccccc1,0.353 (inactive)
2,O=C1O[C@@H](c2ccccc2)[C@@H](c2ccccc2)N2[C@@H](c3ccccc3OCCO)[C@]3(C(=O)Nc4ccc(C#CCCO)cc43)[C@@H](C(=O)N3CCCCCCC3)[C@H]12,0.49 (inactive)
3,CCOC(=O)C1=C[C@@H](c2ccccc2)N(S(=O)(=O)c2ccc(C)cc2)[C@H]1c1ccccc1Cl,0.805 (inactive)
4,CCCNC(=O)[C@@]1(c2ccc([N+](=O)[O-])cc2)CC(=O)N(C2CCCCC2)[C@@H]1c1ccc(CO)cc1,0.988 (inactive)
5,COC(=O)Cn1c(C(=O)N(C)C)cc2c1C[C@H]1CN(C(=O)c3ccccc3)[C@@](Cc3ccc(F)cc3)(C(=O)OC)[C@@H]21,0.52 (inactive)
6,O=C1C[C@@](C(=O)NCCN2CCOCC2)(c2ccc([N+](=O)[O-])cc2)[C@@H](c2ccc(CO)cc2I)N1C1CCCCC1,-0.168 (inactive)
7,C=CCN1Cc2ccccc2[C@H]2OC(c3ccc(OCCCO)cc3)=N[C@@]2(CC=C)C1=O,6.4 (inactive)
8,O=C1c2ccccc2[C@](Cc2ccccc2I)(C(=O)NCC(F)(F)F)[C@H](c2ccc(CO)cc2)N1C1CCCCC1,0.0361 (inactive)
9,COc1ccc(C(O)C2C=CC3C(=O)N(c4ccccc4)C(=O)C3N2Nc2ccc([N+](=O)[O-])cc2)cc1 (stereo unspecified),1.24 (inactive)
10,COCCOC(=O)N1C(=O)[C@@]2(c3cc(C#CCC(C(=O)OC)C(=O)OC)ccc31)[C@H](C(=O)N1CCc3cc(OC)c(OC)cc3C1)[C@H]1C(=O)O[C@H](c3ccccc3)[C@H](c3ccccc3)N1[C@@H]2c1ccc(OCCO)cc1,1.67 (inactive)

# Test: modulators of S6 phosphorylation in cells, primary screen, cell-based, A549, cytoblot, luminescence, serum-stimulated (AID 1158);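 also: serum-stimulated A549 lung adenocarcinoma cells; signal is phosphorylated S6 detected by cytoblot immunostaining with HRP secondary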
# Conditions: A549 phospho-S6 cytoblot, 5 h, higher = more signal
row,Compound,z-score
1,COc1ccc([Si](C)(C)[C@H]2[C@H](CCO)O[C@@]3(C(=O)N(Cc4cccc(N5C(=O)COc6ccccc65)c4)c4ccccc43)[C@@H]2C)cc1,0.805
2,CC(C)(C)OC(=O)CC[C@@]1(C(=O)NCc2ccccc2)N=C(c2ccc(OCCCO)cc2)O[C@@H]1c1ccccc1N=[N+]=[N-],0.787
3,CN(C)CCCNC(=O)[C@@]1(c2ccc([N+](=O)[O-])cc2)CC(=O)N(CC23CC4CC(CC(C4)C2)C3)[C@@H]1c1ccc(CO)cc1I,-2.32
4,C=C[C@@H](OC)[C@H](OC(=O)Nc1ccc(SC)cc1)c1ccc(O)c(F)c1,-0.618
5,CCC(CC)C(O)C1C=CC2C(=O)N(c3ccccc3)C(=O)C2N1Nc1ccc(C(C)C)cc1 (stereo unspecified),-0.463
6,COC(=O)[C@@]1(Cc2ccc(F)cc2)[C@H]2c3cc(C(=O)N(C)C)n(CCc4ccc(O)c(OC)c4)c3C[C@H]2CN1C(=O)c1ccccc1,-0.824
7,CC(C)[Si](C#CCCCC#N)(O[C@H](c1ccccc1)c1cn([C@H](CO)Cc2ccccc2)nn1)C(C)C,-0.013
8,Cc1cc(C)c(C(O)C2C=CC3C(=O)NC(=O)C3N2Nc2ccc(Cl)cc2Cl)c(C)c1 (stereo unspecified),-0.919
9,CCOc1cc(C(O)C2C=CC3C(=O)N(C)C(=O)C3N2Nc2ccccc2)ccc1O (stereo unspecified),-1.01
10,O=C1O[C@H](c2ccccc2)[C@H](c2ccccc2)N2[C@H]1[C@@H](C(=O)Nc1nc3ccccc3s1)[C@]1(C(=O)Nc3ccc(C#CCCO)cc31)[C@H]2c1ccc(O)cc1,-0.263
11,CC(C)OC(=O)C=C1C[C@@H](c2ccc(C(F)(F)F)cc2)O[C@@H](c2ccc(C(F)(F)F)cc2)O1,0.569
12,CN(C)C(=O)[C@]1(CCS(=O)(=O)c2ccccc2)N=C(c2ccc(OCCCO)cc2)O[C@@H]1c1ccccc1N=[N+]=[N-],0.178
13,C=CCOC(=O)[C@H]1[C@@H]2C(=O)O[C@@H](c3ccccc3)[C@@H](c3ccccc3)N2[C@@H](c2ccc(OCCOC(=O)[C@H]3C[C@H]4C(=O)N[C@@H](CCCCNC(C)=O)C(=O)N4[C@H]3c3ccc(O)cc3)cc2)[C@]12C(=O)Nc1ccccc12,1.4
14,CC(CO)N1C(=O)[C@@H]2[C@H]3C(=O)OCC=C[C@H]3OC23C=CCN(Cc2ccccc2)C(=O)[C@@H]13 (stereo partly specified),0.473
15,COCCOC(=O)N1C(=O)[C@@]2(c3cc(C#Cc4ccc(OC)cc4)ccc31)[C@H](C(=O)Nc1nc3ccccc3s1)[C@H]1C(=O)O[C@H](c3ccccc3)[C@H](c3ccccc3)N1[C@@H]2c1ccc(O)cc1,0.709
16,O=C1OCCC=C[C@H]2OC34C=CCN(Cn5nnc6ccccc65)C(=O)[C@H]3N(CCCCCCO)C(=O)[C@@H]4C12 (stereo partly specified),0.916
17,CN(C)C(=O)[C@@]1(CCS(=O)(=O)c2ccccc2)N=C(c2ccc(OCCCO)cc2)O[C@H]1c1ccccc1,-0.789
18,CCCCN1CC=CC23O[C@@H]4/C=C\CCC(C)OC(=O)C4[C@H]2C(=O)N(C(CO)C(C)C)[C@@H]3C1=O (stereo partly specified),1.81

row,Compound,z-score
1,COC(=O)[C@H](Cc1ccccc1)N1CC(/C=C/C2CC2)=C[C@H]1[C@H](O)Cc1ccccc1,0.184
2,CCCCCCc1nc(C2CC2)cc2c1[Si](C(C)C)(C(C)C)OC2,0.259
3,Cc1ccc(S[C@]2(C(=O)NCC(F)(F)F)CC(=O)N(C3CCCCC3)[C@@H]2c2ccc(CO)cc2I)cc1,-0.283
4,CCCC[C@@H]1C[C@H]1[C@@H](NC(=O)Cc1ccccc1)c1ccc(-c2ccccc2)cc1,0.871
5,COC(=O)[C@@]1(Cc2ccc(OC)cc2)[C@H]2c3cc(C(=O)N(C)C)n(Cc4ccc(Cl)c(C(F)(F)F)c4)c3C[C@H]2CN1C(=O)c1ccccc1,-0.264
6,C=C(C)C1CCC(C(O)C2C=CC3C(=O)N(C)C(=O)C3N2N2CCCCC2)CC1 (stereo unspecified),-1.41
7,COCCOC(=O)N1C(=O)[C@@]2(c3cc(C#CCNC(N)=O)ccc31)[C@H](C(=O)N1CCc3cc(OC)c(OC)cc3C1)[C@H]1C(=O)O[C@H](c3ccccc3)[C@H](c3ccccc3)N1[C@@H]2c1ccccc1OCCO,1.81
8,O=C1OCCC/C=C\[C@H]2OC34C=CCN(CCN5CCOCC5)C(=O)[C@H]3N(CCCCCCO)C(=O)[C@@H]4C12 (stereo partly specified),1.66
9,C#CCN([C@@H](Cc1ccc(O)cc1)C(=O)OC)[C@@H](/C=C/C1CC1)[C@H](O)Cc1ccccc1,-0.839
10,O=C1O[C@@H](c2ccccc2)[C@@H](c2ccccc2)N2[C@@H](c3ccccc3OCCO)[C@]3(C(=O)Nc4ccc(C#CCCO)cc43)[C@@H](C(=O)N3CCCCCCC3)[C@H]12,-0.544
11,CCOC(=O)C1=C[C@@H](c2ccccc2)N(S(=O)(=O)c2ccc(C)cc2)[C@H]1c1ccccc1Cl,-0.48
12,CCCNC(=O)[C@@]1(c2ccc([N+](=O)[O-])cc2)CC(=O)N(C2CCCCC2)[C@@H]1c1ccc(CO)cc1,-0.002
13,COC(=O)Cn1c(C(=O)N(C)C)cc2c1C[C@H]1CN(C(=O)c3ccccc3)[C@@](Cc3ccc(F)cc3)(C(=O)OC)[C@@H]21,-0.38
14,O=C1C[C@@](C(=O)NCCN2CCOCC2)(c2ccc([N+](=O)[O-])cc2)[C@@H](c2ccc(CO)cc2I)N1C1CCCCC1,0.452
15,C=CCN1Cc2ccccc2[C@H]2OC(c3ccc(OCCCO)cc3)=N[C@@]2(CC=C)C1=O,0.0524
16,O=C1c2ccccc2[C@](Cc2ccccc2I)(C(=O)NCC(F)(F)F)[C@H](c2ccc(CO)cc2)N1C1CCCCC1,0.175
17,COc1ccc(C(O)C2C=CC3C(=O)N(c4ccccc4)C(=O)C3N2Nc2ccc([N+](=O)[O-])cc2)cc1 (stereo unspecified),-0.727
18,COCCOC(=O)N1C(=O)[C@@]2(c3cc(C#CCC(C(=O)OC)C(=O)OC)ccc31)[C@H](C(=O)N1CCc3cc(OC)c(OC)cc3C1)[C@H]1C(=O)O[C@H](c3ccccc3)[C@H](c3ccccc3)N1[C@@H]2c1ccc(OCCO)cc1,-0.37
